High-throughput results deposited in PubChem BioAssay by National Center for Advancing Translational Sciences (NCATS).
PNC assembly inh: perinucleolar compartment assembly inhibition. PC3M PTB-GFP, PNC prevalence imaging, 16 h; stronger effect = lower value. activity change (PNC), negative = inhibition, % at 10 µM. 140,000 tested, 3.1% active;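 active means readout at or below -70, meaning at least 70% loss of cells showing the perinucleolar compartment, a nuclear body marking cancer cells; inconclusive means readout between -30 and a set limit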
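Compounds are pinned in duplicate onto adhered PC3M cells stably expressing GFP-tagged PTB and incubated 16 h at 37 C. Cells are then fixed, nuclei stained with Hoechst, and PNC-positive cells counted.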
CBFb-RUNX1 inh: blocks binding between human CBF-beta and RUNX1 | Potency, µM (series often up to 59.8 µM), usual class: inhibitors | AlphaScreen CBFb-His/RUNX1-biotin binding, biochemical | Q01196+Q13951 | 230,000 tested, under 10 active
Target sequence (Q01196 whole entry, looked up): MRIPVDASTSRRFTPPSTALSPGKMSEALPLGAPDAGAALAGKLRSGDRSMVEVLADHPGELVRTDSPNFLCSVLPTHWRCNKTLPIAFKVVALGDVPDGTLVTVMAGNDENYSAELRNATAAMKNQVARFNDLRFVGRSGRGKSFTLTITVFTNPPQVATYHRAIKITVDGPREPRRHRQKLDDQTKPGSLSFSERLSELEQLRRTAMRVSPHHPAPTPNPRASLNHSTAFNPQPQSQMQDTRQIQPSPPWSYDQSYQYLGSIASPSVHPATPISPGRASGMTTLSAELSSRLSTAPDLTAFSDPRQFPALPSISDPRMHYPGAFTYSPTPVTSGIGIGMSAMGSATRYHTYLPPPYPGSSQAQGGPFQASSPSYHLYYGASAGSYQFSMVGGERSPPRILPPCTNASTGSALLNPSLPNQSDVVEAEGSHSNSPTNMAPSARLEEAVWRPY
Target sequence (Q13951 whole entry, looked up): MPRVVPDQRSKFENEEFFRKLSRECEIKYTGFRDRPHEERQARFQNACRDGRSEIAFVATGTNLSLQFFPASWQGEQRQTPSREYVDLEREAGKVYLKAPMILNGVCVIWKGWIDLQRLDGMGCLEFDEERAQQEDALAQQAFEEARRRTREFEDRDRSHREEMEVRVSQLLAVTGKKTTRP
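Compounds were screened at multiple concentrations against a preformed CBF-beta(His)/RUNX1(biotin) complex (30 nM of each) for 15 min at room temperature, followed by 90 min with nickel and streptavidin beads and AlphaScreen reading.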
HPGD block: blocks human HPGD enzyme activity; P15428; purified HPGD, NADH fluorescence kinetic, PGE2 substrate; Potency, µM, usual class: inhibitors; 150,000 tested, 4.3% active; active means well fitted inhibition curve with a large enough effect, not every such curve was filed as active; inconclusive means small, poorly fitted or top-dose-only effect, or another doubt; inactive means no such curve, though single readings can be large or run the other way
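20 nM HPGD preincubated 15 min at room temperature with compound in 50 mM Tris-HCl pH 8, 0.01% Tween 20. Started with 1 mM NAD+ and 30 uM prostaglandin E2; NADH fluorescence (360/450 nm) read 5 times over 30-s intervals, last minus first.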
HTT ATP protect: cytoprotection in Huntington HTT-Q103 PC12 cell model; PC12 HTT-Q103 induced, cytoprotection, ATP luminescence, 40 h; Potency, µM (highest dose often 56.4 µM), most hits filed as activators; 230,000 tested, 0.14% active; further: nearly all actives have a fitted effect of over 45% in size
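PC12 cells stably carrying ecdysone-inducible Htt exon 1 (Q103)–GFP were induced with 100 nM tebufenozide (final) alongside library compounds in a dose series. Cytoprotection was scored as retained ATP by ATPlite luminescence.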
HTT aggregate: inhibitors of mutant huntingtin aggregate formation in PC12 cells; PC12 HttQ103-GFP aggregates, Acumen cytometry, 40 h; AID 1688; 220,000 tested, 1.1% active; Potency, µM (doses to about 46.1 µM), hits mostly inhibitors; further: nearly all actives have a fitted effect of over 60% in size
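Inducible Q103 Huntingtin exon 1–GFP PC12 line, 1500 cells/well in phenol red free DMEM with 5% equine and 5% calf serum. Tebufenozide 100 nM induced expression; compounds titrated; aggregates quantified by cytometry.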
ALDH1A1 inh: ALDH1A1 (human) enzyme inhibition | P00352 | Purified ALDH1A1, NADH fluorescence, propionaldehyde substrate | Potency, µM (series often up to 75.3 µM), usual class: inhibitors | 220,000 tested, 7.3% active | AID 1030; active means well fitted inhibition curve with a large enough effect, not every such curve was filed as active; inconclusive means small, poorly fitted or top-dose-only effect, or another doubt; inactive means no such curve, though single readings can be large or run the other way
Of the large screens only hits and unclear results are named; the others gave an inactive call. Only some compounds are listed: those with a hit (about 11% of all), similar ones and a draw of the others. Unless noted, the call rests on the fitted dose curve; in most records, active means well fitted curve in the direction sought with a large enough effect; inconclusive means small, poorly fitted or top-dose-only effect, or another doubt; inactive means no such curve, though single readings can be large; an effect the other way counts as inactive or inconclusive.

Cn1cccc1CC(=O)NNC(=S)Nc1ccccc1Cl	HPGD block 11µM, ALDH1A1 inh inconclusive
O=C(c1cccc(C(=O)N2CCN(c3ccccc3F)CC2)c1)N1CCN(c2ccccc2F)CC1	ALDH1A1 inh inconclusive
Cn1cccc1CC(=O)NNC(=S)Nc1ccc(Cl)cc1	ALDH1A1 inh inconclusive
Cc1cc2c(N=O)c(NO)ccc2[nH]1	HTT aggregate inconclusive
CCCCN(CC)CCNC(=O)Cn1cnc2sc(C)c(S(=O)(=O)N3CCOCC3)c2c1=O	PNC assembly inh -100
Cc1c(C(=O)N(C)Cc2ccccc2)oc2ccc(S(=O)(=O)N3CCCC3)cc12	HTT aggregate 11.2µM, ALDH1A1 inh 22.4µM
CCCOc1ccc(C(=O)NC(C)C(=O)O)cc1 (stereo not drawn)	PNC assembly inh -106.3
COc1cc2c(cc1OC)CN(C(=O)c1cc3ccccc3oc1=O)CC2	none
CCCCCCCc1cc2c(cn1)C(=O)C(C)(OC(C)=O)C(O)=C2Cl (stereo not drawn)	ALDH1A1 inh inconclusive (no result: PNC assembly inh, HTT aggregate)
O=c1[nH]c(-c2ccccn2)nc2ccccc12	PNC assembly inh inconclusive, HTT aggregate inconclusive, ALDH1A1 inh inconclusive (no result: HPGD block)
CC(Sc1ccc2c(c1)OCCO2)C(=O)Nc1ccc2c(c1)OCO2 (stereo not drawn)	ALDH1A1 inh 10µM
CCOC(=O)C1CCCN(C2CC(=O)N(c3cccc(C)c3)C2=O)C1 (stereo not drawn)	ALDH1A1 inh inconclusive
C=CCSc1nc(-c2ccc3c(c2)OCO3)cc(C(F)(F)F)c1C#N	PNC assembly inh -96, HPGD block inconclusive, ALDH1A1 inh inconclusive
O=C1c2ccccc2NC(c2ccc(-c3cccc([N+](=O)[O-])c3)o2)N1O (stereo not drawn)	PNC assembly inh inconclusive, HPGD block 18µM, HTT aggregate inconclusive, ALDH1A1 inh 14µM (no result: HTT ATP protect)
CC(C)Oc1ccc(N2CC(C(=O)OCC(=O)NCc3ccccc3)CC2=O)cc1 (stereo not drawn)	none
O=C(NCC1CCCO1)C(c1cccs1)N(Cc1ccccc1)C(=O)c1ccc(-c2ccccc2)[nH]1 (stereo not drawn)	HPGD block inconclusive, HTT aggregate inconclusive, ALDH1A1 inh inconclusive
NC1=N[C@H](c2ccc(Cl)cc2)N(c2ccc(S(N)(=O)=O)cc2)C(N)=N1	none (no result: PNC assembly inh, CBFb-RUNX1 inh, HTT aggregate)
Cc1sc(NC(=O)CCCC(=O)O)c(C#N)c1C	PNC assembly inh inconclusive
Cc1ccccc1CNS(=O)(=O)c1ccccc1[N+](=O)[O-]	ALDH1A1 inh inconclusive (no result: PNC assembly inh, HPGD block)
CC(C)CN1C(=O)/C(=C/c2cccs2)NC1=S	ALDH1A1 inh 2µM
Cc1ccc(NC(=O)c2ccccc2)cc1	none
Cc1ccccc1-c1noc(CCC(=O)NCC2CCCO2)n1 (stereo not drawn)	HPGD block 15.8µM
O=C1N=C(N2CCN(c3ccccc3)CC2)S/C1=C/c1cccs1	HPGD block 16µM, ALDH1A1 inh inconclusive
COc1ccc(N2CCN(C(=O)c3oc4ccccc4c3C)CC2)cc1	none (no result: PNC assembly inh, HPGD block)
O=C(Nc1sc2c(c1C(=O)O)CCCC2)c1cccs1	HPGD block 25µM
O=C(CCCSc1nc(-c2ccco2)cc(C(F)(F)F)n1)NCC1CCCO1 (stereo not drawn)	HPGD block 7.9µM, ALDH1A1 inh inconclusive
CC(C)CCn1cnc2c(cnn2-c2ccc(F)cc2)c1=O	HPGD block 11.2µM, ALDH1A1 inh inconclusive
CC(C)C(=O)NC(c1ccco1)c1ccc2cccnc2c1O (stereo not drawn)	HTT aggregate 3.98µM
CCN(CC)S(=O)(=O)c1ccc(N2CCOCC2)c(NC(=O)CCC2CCCCC2)c1	HPGD block inconclusive, ALDH1A1 inh 1.6µM
COCCn1c(=S)[nH]c2cc(OC)c(OC)cc2c1=O	PNC assembly inh inconclusive, ALDH1A1 inh 32µM
CCC(Oc1ccccc1)C(=O)N1CCN(C(=O)C(CC)Oc2ccccc2)CC1 (stereo not drawn)	none
Cc1cc(C(F)(F)F)nc(SCCN2CCOCC2)c1C#N	ALDH1A1 inh 22µM (no result: PNC assembly inh, HPGD block)
CCOc1cc(S(=O)(=O)N2CCN(Cc3ccccc3)CC2)ccc1Br	HTT aggregate 11.2µM
Cc1ccc(S(=O)(=O)NCCSc2nnnn2-c2cc(C)ccc2C)cc1	HTT aggregate inconclusive, ALDH1A1 inh 0.89µM
